# From PubChem BioAssay
# The source made the active and inactive calls.
# What was measured:
# [1] = small molecules captured by biotinylated probe aFSTL3 – biochemical, small-molecule microarray, fluorescence 635/667, stem cell growth factor project, primary screen (AID 1064); settings: higher = more signal;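 further: measures binding of the biotinylated anti-FSTL3 antibody to printed compounds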
# [2] = binders from COS7 lysate, DM2A8 probe, primary screen, torsin A project, cell lysate, small-molecule microarray, fluorescence 635/667 (AID 1065); settings: higher = more signal, COS7 lysate expressing mutant human TOR1A
# [3] = small molecules captured by biotinylated probe aFGF2 – biochemical, small-molecule microarray, fluorescence 635/667, stem cell growth factor project, primary screen (AID 1067); settings: higher = more signal;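 further: measures binding of biotinylated aFGF2 protein to printed compounds on slides; z-score merges feature fluorescence and signal-to-noise across triplicate slides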
# [4] = small molecules captured by biotinylated probe aFGF10 – biochemical, small-molecule microarray, fluorescence 635/667, stem cell growth factor project, primary screen (AID 1071); settings: higher = more signal;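 further: score merges 667 nm spot intensity and signal to noise from triplicate slides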
# [5] = target: Neurogenic locus notch homolog protein 2 (Homo sapiens) (UniProt Q04721); experiment: small molecules binding Notch2 protein – biochemical, small-molecule microarray, 635 nm fluorescence, stem cell growth factors, primary screen (AID 1073); settings: higher = more signal
# [6] = target: Pro-neuregulin-1, membrane-bound isoform (Homo sapiens) (UniProt Q02297); experiment: small molecules binding neuregulin-1 protein – biochemical, small-molecule microarray, fluorescence 635/667, psychiatric disease protein project, primary screen (AID 1075); settings: NRG1 binding, 635 nm fluorescence, higher = more signal;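 further: score combines 667 nm spot fluorescence with signal to noise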
# Pro-neuregulin-1, membrane-bound isoform (Homo sapiens), sequence (Q02297 whole entry, looked up, the tested form may be a part, canonical isoform): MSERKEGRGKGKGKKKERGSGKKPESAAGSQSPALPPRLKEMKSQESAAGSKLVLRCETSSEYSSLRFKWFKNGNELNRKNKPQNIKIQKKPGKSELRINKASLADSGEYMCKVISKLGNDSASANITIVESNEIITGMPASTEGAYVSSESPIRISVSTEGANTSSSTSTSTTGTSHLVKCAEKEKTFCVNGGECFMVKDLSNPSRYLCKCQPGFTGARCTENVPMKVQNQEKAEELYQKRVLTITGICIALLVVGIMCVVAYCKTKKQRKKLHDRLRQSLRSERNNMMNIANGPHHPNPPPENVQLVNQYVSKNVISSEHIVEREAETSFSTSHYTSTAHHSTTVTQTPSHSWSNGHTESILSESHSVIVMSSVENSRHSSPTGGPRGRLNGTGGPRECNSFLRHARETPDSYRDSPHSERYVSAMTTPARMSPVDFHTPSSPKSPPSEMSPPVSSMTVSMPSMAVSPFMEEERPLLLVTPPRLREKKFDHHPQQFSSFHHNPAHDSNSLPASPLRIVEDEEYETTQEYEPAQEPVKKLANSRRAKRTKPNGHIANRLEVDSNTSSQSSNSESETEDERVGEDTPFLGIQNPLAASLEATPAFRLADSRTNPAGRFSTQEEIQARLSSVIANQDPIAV
# [7] = tested on: Neuregulin-1 EGF-like domain; experiment: small molecules binding NRG1 EGF domain – biochemical, small-molecule microarray, 635 nm fluorescence, primary screen (AID 1081); settings: higher = more signal;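 further: binding of the protein to compounds printed on small-molecule microarray slides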
# [8] = FRG1 expression reporter modulators in myotubes – cell-based, C2C12 myotubes, firefly/Renilla luciferase, luminescence, FRG1 inhibition for FSHD, primary screen (AID 1084); settings: FRG1 promoter luciferase, higher = more signal, called active from +8 up or from −8 down
# [9] = small molecules captured by biotinylated probe aFST – biochemical, small-molecule microarray, fluorescence 635/667, stem cell growth factor project, primary screen (AID 1086); settings: higher = more signal;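 further: score merges 667 nm fluorescence with signal-to-noise of each printed compound spot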
# [10] = binders of probe aHhip on microarray, primary screen, stem cell growth factor project, biochemical, small-molecule microarray, fluorescence 635/667 (AID 1087); settings: higher = more signal;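 further: score merges spot fluorescence at 667nm with spot signal to noise ratio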
# [11] = tested on: PRMT1 (protein arginine N-methyltransferase 1); experiment: small molecules binding arginine methyltransferase PRMT1 – biochemical, small-molecule microarray, 635 nm fluorescence, primary screen (AID 1088); settings: higher = more signal;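 further: binding of Prmt1 protein to compounds spotted on small-molecule microarray slides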
# [12] = growth effects on S. cerevisiae YJM789 – YJM789 clinical isolate, OD600, 24 h, basal, primary screen (AID 1089); settings: higher = more signal, called active from +8 up or from −8 down;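 further: growth of clinical yeast isolate S. cerevisiae YJM 789 seeded 1000 cells per well; test concentration not given here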
# [13] = S. pombe growth modifiers, basal conditions – strain 972, OD600, 24 h, no modulator, primary screen (AID 1090);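 further: basal condition with compound alone and no growth modifier present; test concentration not given here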; settings: S. pombe 972 growth, higher = more signal, called active from +8 up or from −8 down
# [14] = budding yeast growth modifiers under rapamycin – strain BY4716, OD600, 96 h, primary screen (AID 1091); further: test concentration not given here; settings: S. cerevisiae BY4716 + rapamycin, higher = more signal, called active from +8 up or from −8 down
# [15] = target: Torsin-1A-interacting protein 2 (Homo sapiens) (UniProt Q8NFQ8); experiment: small molecules binding lysate-expressed LULL1 – cell lysate, human LULL1 lysate, 635/667 nm fluorescence, primary screen (AID 1092); settings: small-molecule microarray, hLULL1 lysate binding, 635 nm fluorescence; higher = more signal;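 further: probe is lysate of COS7 cells overexpressing human LULL1; score merges per-feature 667 nm fluorescence with signal-to-noise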
# Torsin-1A-interacting protein 2 (Homo sapiens), sequence (Q8NFQ8 whole entry, looked up): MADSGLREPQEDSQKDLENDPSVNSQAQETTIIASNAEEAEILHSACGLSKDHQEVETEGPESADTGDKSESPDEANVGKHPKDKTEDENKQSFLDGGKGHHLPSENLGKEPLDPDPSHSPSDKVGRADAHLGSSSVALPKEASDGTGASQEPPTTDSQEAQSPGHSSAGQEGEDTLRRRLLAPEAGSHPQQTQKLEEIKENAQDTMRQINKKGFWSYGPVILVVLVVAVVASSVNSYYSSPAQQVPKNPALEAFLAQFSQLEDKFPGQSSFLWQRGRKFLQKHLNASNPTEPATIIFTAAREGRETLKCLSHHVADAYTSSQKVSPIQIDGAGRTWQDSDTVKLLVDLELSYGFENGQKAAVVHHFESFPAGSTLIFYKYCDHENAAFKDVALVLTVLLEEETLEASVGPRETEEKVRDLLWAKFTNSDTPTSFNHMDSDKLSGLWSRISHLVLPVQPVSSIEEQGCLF
# [16] = optical density change of DRC41 E. coli – strain DRC41, OD650, 24 h, E. coli filamentation project, primary screen (AID 1093);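 further: MC1000 strain lacking acrAB efflux and sulA so SOS filamentation is blocked; test concentration not given here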; settings: E. coli DRC41 growth, higher = more signal, called active from +8 up or from −8 down
# [17] = probe aLefty2 binding to arrayed compounds – biochemical, biotinylated probe, 635/667 nm fluorescence, primary screen (AID 1094); settings: small-molecule microarray, higher = more signal;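 further: score merges spot fluorescence near 667 nm with spot signal-to-noise ratio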
# [18] = tested on: Noggin (protein binding on small-molecule microarray); experiment: small molecules binding Noggin protein – biochemical, 635/667 nm fluorescence, primary screen (AID 1095); settings: 635 nm fluorescence, higher = more signal;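 further: score merges 667 nm feature fluorescence with signal to noise over triplicate slides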
# [19] = target: Neurogenic locus notch homolog protein 3 (Homo sapiens) (UniProt Q9UM47); experiment: small molecules binding NOTCH3 protein – biochemical, 635/667 nm fluorescence, primary screen (AID 1096); settings: small-molecule microarray, 635 nm fluorescence, higher = more signal
# Neurogenic locus notch homolog protein 3 (Homo sapiens), sequence (Q9UM47 whole entry, looked up): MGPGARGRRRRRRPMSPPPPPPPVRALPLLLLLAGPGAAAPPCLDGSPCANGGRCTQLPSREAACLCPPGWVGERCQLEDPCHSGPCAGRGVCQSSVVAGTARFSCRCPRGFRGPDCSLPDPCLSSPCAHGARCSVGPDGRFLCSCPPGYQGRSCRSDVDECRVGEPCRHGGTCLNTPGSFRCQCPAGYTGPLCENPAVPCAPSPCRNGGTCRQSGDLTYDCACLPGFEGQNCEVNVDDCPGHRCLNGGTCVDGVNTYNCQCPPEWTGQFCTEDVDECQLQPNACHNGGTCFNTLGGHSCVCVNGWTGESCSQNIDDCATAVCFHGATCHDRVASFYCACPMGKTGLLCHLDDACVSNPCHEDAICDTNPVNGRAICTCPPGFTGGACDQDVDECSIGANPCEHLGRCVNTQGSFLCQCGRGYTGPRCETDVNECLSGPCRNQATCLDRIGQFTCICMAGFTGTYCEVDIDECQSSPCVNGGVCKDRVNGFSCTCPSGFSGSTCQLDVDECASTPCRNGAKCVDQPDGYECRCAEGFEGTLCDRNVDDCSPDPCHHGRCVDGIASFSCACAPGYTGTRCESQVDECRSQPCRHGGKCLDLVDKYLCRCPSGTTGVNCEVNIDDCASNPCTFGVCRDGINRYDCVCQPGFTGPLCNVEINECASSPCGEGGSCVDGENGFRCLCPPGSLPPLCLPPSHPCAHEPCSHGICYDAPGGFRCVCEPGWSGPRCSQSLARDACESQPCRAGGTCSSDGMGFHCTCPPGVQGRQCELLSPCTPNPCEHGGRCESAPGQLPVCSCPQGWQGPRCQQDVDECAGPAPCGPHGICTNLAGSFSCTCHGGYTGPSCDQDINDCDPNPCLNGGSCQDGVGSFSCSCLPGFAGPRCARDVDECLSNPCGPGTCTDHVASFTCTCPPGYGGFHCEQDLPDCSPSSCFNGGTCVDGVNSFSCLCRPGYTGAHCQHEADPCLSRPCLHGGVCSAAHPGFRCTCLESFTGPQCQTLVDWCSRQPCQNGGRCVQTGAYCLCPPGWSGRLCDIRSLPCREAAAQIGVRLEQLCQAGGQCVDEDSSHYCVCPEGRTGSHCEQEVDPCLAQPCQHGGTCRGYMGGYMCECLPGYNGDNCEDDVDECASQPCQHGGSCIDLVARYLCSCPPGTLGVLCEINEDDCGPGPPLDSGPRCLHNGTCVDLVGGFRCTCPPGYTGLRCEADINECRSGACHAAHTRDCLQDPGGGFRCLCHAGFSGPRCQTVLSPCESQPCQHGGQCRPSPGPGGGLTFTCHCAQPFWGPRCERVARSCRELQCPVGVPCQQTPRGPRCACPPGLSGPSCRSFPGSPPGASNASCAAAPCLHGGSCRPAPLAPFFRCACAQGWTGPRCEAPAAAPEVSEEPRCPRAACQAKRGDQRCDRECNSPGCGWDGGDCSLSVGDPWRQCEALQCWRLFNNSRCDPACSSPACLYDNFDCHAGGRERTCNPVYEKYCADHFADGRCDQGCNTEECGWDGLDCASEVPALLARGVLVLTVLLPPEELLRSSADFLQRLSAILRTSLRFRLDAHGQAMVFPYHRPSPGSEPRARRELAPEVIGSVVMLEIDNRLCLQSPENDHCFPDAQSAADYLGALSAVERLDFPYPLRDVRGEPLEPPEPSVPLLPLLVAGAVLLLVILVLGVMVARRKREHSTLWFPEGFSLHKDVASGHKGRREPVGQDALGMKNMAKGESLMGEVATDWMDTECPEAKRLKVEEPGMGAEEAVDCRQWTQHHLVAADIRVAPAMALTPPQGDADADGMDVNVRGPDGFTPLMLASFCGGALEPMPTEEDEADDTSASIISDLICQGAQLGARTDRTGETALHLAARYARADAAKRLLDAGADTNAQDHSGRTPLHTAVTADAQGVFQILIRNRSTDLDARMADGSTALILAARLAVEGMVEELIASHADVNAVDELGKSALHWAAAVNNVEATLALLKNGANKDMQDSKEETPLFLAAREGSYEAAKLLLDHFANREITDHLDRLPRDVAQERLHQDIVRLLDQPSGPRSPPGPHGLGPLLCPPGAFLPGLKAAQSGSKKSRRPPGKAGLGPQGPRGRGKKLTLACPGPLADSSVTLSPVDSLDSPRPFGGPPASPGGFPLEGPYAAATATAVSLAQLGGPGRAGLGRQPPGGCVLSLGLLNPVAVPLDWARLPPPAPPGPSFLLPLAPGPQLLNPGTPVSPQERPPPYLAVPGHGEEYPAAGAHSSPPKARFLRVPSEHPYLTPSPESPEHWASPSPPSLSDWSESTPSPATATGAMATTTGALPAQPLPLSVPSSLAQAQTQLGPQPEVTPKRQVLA
# [20] = probe aEGFR binding to arrayed compounds – biochemical, biotinylated probe, 635/667 nm fluorescence, primary screen (AID 1097); settings: small-molecule microarray, higher = more signal;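 further: probe is a biotinylated anti-EGFR antibody binding compounds printed on slides; score combines fluorescence near 667 nm and signal to noise of each spot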
SMILES,composite z-score [1],composite z-score [2],composite z-score [3],composite z-score [4],composite z-score [5],composite z-score [6],composite z-score [7],z-score [8],composite z-score [9],composite z-score [10],composite z-score [11],z-score [12],z-score [13],z-score [14],composite z-score [15],z-score [16],composite z-score [17],composite z-score [18],composite z-score [19],composite z-score [20]
CCCCCCCCCCC(O)C1C=CC2C(=O)N(C)C(=O)C2N1N1CCCCC1 (stereo not given),0.449,-0.346,-0.213,-1.1,-1.96,0.252,-0.413,-0.635 (inactive),-0.744,-0.0423,-0.804,1.16 (inactive),-2.31 (inactive),2.18 (inactive),1.64,-1.6 (inactive),-0.118,-1.9,-1.14,-0.368
C=CC[C@@]1(C(=O)N(C)C)N=C(c2ccc(OCCCO)cc2)O[C@@H]1c1ccccc1,0.733,1.13,0.0917,0.794,0.515,2.08,1.38,-0.004 (inactive),0.598,0.109,0.52,-0.69 (inactive),-2.28 (inactive),-2.31 (inactive),3.5,-0.343 (inactive),0.363,-0.474,-0.0401,0.464
COC(=O)Cn1c(C(=O)N(C)C)cc2c1C[C@H]1CN(C(=O)c3ccccc3)[C@@](Cc3ccc(OC)cc3)(C(=O)OC)[C@@H]21,0.2,-0.195,0.347,1.25,1.19,2.13,1.18,0.296 (inactive),0.513,0.0053,0.995,0.211 (inactive),0.833 (inactive),0.493 (inactive),3.7,-0.692 (inactive),0.134,0.471,1.11,-0.0476
CC[C@H](C)C(=O)O[C@H]1CC[C@]2(C)C3=C(CCC2C1(C)C)[C@]1(C)CC[C@H]([C@H](C)CCCC(C)C)[C@@]1(C)CC3 (stereo not given in full),-0.598,0.191,-0.0691,0.332,0.414,0.0345,0.966,0.169 (inactive),0.0889,0.315,0.0683,0.737 (inactive),0.14 (inactive),0.17 (inactive),0.125,2.24 (inactive),-0.108,0.296,0.854,-0.0431
CCOC(=O)C1=CC[C@@H](c2ccc(F)cc2)N(S(=O)(=O)c2ccc(C)cc2)[C@H]1c1ccc([N+](=O)[O-])cc1,-0.283,-0.237,-0.0277,0.639,1.26,1.1,1,-0.507 (inactive),0.919,-0.0645,0.518,0.342 (inactive),1.32 (inactive),6.03 (inactive),2.5,0.543 (inactive),0.0322,-0.234,0.73,-0.0409
CC(C)C(=C=CC[C@@H](O)c1cccc(OCCO)c1)CCO,-0.226,0.17,-0.085,0.742,0.271,-0.163,0.364,-0.202 (inactive),0.321,0.0505,-0.102,0.493 (inactive),-0.0344 (inactive),-0.0595 (inactive),1.07,0.739 (inactive),-0.0003,0.305,0.454,0.0241
C#CCN([C@H](/C=C/C1CC1)[C@@H](O)Cc1ccccc1)[C@@H](Cc1ccccc1)C(=O)OC,0.262,-0.134,-0.121,-0.363,-0.807,-0.458,-0.706,-1.67 (inactive),-0.0804,-0.123,0.447,-0.345 (inactive),-0.825 (inactive),0.316 (inactive),0.126,0.598 (inactive),-0.128,0.237,0.606,-0.198
COc1ccc(C(O)C2C=CC3C(=O)N(C)C(=O)C3N2Nc2ccc([N+](=O)[O-])cc2[N+](=O)[O-])cc1OCc1ccccc1 (stereo not given),-0.0125,0.216,0.258,0.975,1.6,0.875,1.27,0.37 (inactive),1.04,-0.0296,1.35,0.932 (inactive),1.01 (inactive),0.839 (inactive),2.96,-0.636 (inactive),0.468,0.0404,1.06,0.349
COc1cc2c(cc1O)C(C1CC1)N(Cc1ccc([N+](=O)[O-])o1)CC2 (stereo not given),-0.0848,-0.242,-0.0226,0.682,1.52,1.49,1.03,-1.1 (inactive),0.609,-0.0003,0.287,-0.123 (inactive),-3.53 (inactive),-2.16 (inactive),1.85,-1.16 (inactive),-0.0046,-0.2,0.903,-0.0734
CC(C)CNC(=O)[C@@H]1c2ccccc2C(=O)N(Cc2ccccc2)[C@H]1c1ccc(CO)cc1,1.12,0.886,0.0173,-0.0403,-1.04,0.935,0.76,-0.504 (inactive),-0.469,-0.118,0.586,-0.416 (inactive),0.138 (inactive),-0.895 (inactive),3.22,-0.73 (inactive),-0.188,-0.731,-0.677,-0.189
